The values below come from PubChem BioAssay (NCATS).

Assay [1] is described as follows: Cell Viability - SK-N-SH (AID 435).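 Note: potency is the fitted concentration of half-maximal effect; compound exposure lasted 40 h at 37 °C.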 As to conditions: SK-N-SH neuroblastoma cell viability qHTS. Summed up: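 SK-N-SH human neuroblastoma cells (1500/well) were exposed to compounds in complete medium for 40 h at 37 °C, and intracellular ATP was then measured by CellTiter-Glo luminescence. AC50 was taken from Hill fits, normalized to DMSO and 100 uM tamoxifen.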
(In general: Quantitative high-throughput screening tests each substance at several concentrations.)

Assay [2] can be described thus: Cell Viability - NIH 3T3 (AID 541; active = well fitted curve in the direction sought with a large enough effect; an effect the other way counts as inactive or inconclusive;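 note: plate controls were DMSO alone for no effect and tamoxifen positive control for full effect; nearly all actives have a fitted effect of over 25% in size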). Particulars: NIH 3T3 cell viability, qHTS; activity change, negative = cytotoxicity: at 92.2 µM (top of the series). A digest of the protocol:
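Cells seeded at 1000/well, rested 5 hr at 37 °C, then dosed and incubated 40 hr at 37 °C. CellTiter-Glo added, 20 min room temperature, luminescence read. AC50 by Hill fit.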

Assay [3] in a line: Cell Viability - H-4-II-E (AID 543; active = well fitted curve in the direction sought with a large enough effect; an effect the other way counts as inactive or inconclusive; note: % is set by controls: 0 for no effect and ±100 for the full control effect; nearly all actives have a fitted effect of over 35% in size). Summed up: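 Cells seeded at 1500 per well and rested 5 hr; compounds added; 40 hr incubation at 37 °C; CellTiter-Glo added, 20 min at room temperature; luminescence read. Hill-equation fits gave AC50.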
Assay [4] can be described thus: MultiTox-Fluor Cytotoxicity Assay - LYMP1-001 - Live Cells (AID 947; active = well fitted curve in the direction sought with a large enough effect; an effect the other way counts as inactive or inconclusive;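 note: 0% = DMSO only and full inhibition = tetraoctylammonium bromide control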).
The target of assay [5] is Glucocorticoid receptor (Homo sapiens) (UniProt P04150). In words: qHTS assay for small molecule agonists of glucocorticoid receptor signaling (AID 588532; active = well fitted curve in the direction sought with a large enough effect in the signal ratio, with a control signal flat; the % refers to the signal ratio;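 note: 100% = dexamethasone at 0.1 µM and 0% = DMSO only wells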). As to conditions: HeLa MMTV-bla, beta-lactamase ratio, agonist, 18 h; stronger effect = higher value; percent of dexamethasone control, DMSO zero. Summed up: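 MMTV-bla HeLa, beta-lactamase reporter; medium with 1% charcoal/dextran-stripped FBS; cpds up to 92 uM, 18 h, 37 C; CCF4 readout 460/530 nm; Hill fit → EC50, efficacy vs 0.1 uM dexamethasone = 100%.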

The nature of assay [6]: qHTS assay for small molecule antagonists of peroxisome proliferator-activated receptor delta signaling (AID 588535; active = well fitted inhibition curve with a large enough effect in the signal ratio, with a control signal flat, not every such curve was filed as active; the % refers to the signal ratio;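 for max response: cells co-treated with a PPAR-delta agonist as stimulator during compound exposure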). Particulars: HEK293T PPARd-UAS-bla, beta-lactamase FRET ratio, 18 h; 460 nm channel. A digest of the protocol:
(§1)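 Inhibition of PPAR-delta response element-driven beta-lactamase expression is measured in HEK293T cells exposed to a compound titration series for 18 hrs at 37 C. Half-maximal inhibition comes from Hill equation fitting.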

The target in assay [7] is Peroxisome proliferator-activated receptor delta (Homo sapiens) (UniProt Q03181). Described as above. Summed up:
as §1

For assay [8], the target named is Vitamin D3 receptor (Homo sapiens) (UniProt P11473). The experiment in a line: qHTS assay for small molecule antagonists of vitamin D receptor signaling (AID 588541).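 Note: receptor activated by calcitriol during compound treatment; % is set by controls: 0 for no effect and ±100 for the full control effect.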 Summed up:
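VDR-UAS-bla HEK293T cells (2000/well, 2% charcoal-stripped FBS) were treated with titrated compounds plus 1-alpha,25-dihydroxyvitamin D3 (50 nM or 3 nM final) for 16 h at 37 C. CCF4 beta-lactamase fluorescence was read; Hill fits gave IC50.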

Assay [9] deals with Thyroid hormone receptor beta (Homo sapiens) (UniProt P10828). In words: qHTS assay for small molecule antagonists of thyroid hormone receptor beta signaling (AID 588547; active = well fitted inhibition curve with a large enough effect in the signal ratio, with a control signal flat, not every such curve was filed as active; the % refers to the signal ratio;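 note: cells stimulated with 0.4 nM T3 agonist during compound exposure; % is set by controls: 0 for no effect and ±100 for the full control effect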). Particulars: TR-UAS-bla HEK293, beta-lactamase ratio, antagonist mode, 18 h. Summed up: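 TR-UAS-bla GripTite HEK293 cells in 2% charcoal/dextran FBS medium were preincubated 4 h at 37 C, given compound (0.59 nM to 92 uM) plus 0.4 nM T3 (final) for 18 h, then CCF4 for 2 h at RT; Hill fit gave IC50.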

A short description of assay [10]: qHTS assay for small molecule agonists of the antioxidant response element (ARE) signaling pathway (AID 651741; active = well fitted activation curve with a large enough effect in the signal ratio; the % refers to the signal ratio; note: % of control where 0% means no effect). Summed up:
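Reporter: beta-lactamase under ARE, stably in HepG2. Exposure: 16 h, 37 C, compounds delivered in DMSO by pin tool after 5 h cell preincubation. Readout: FRET substrate fluorescence after 2 h at RT.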

Assay [11] is described as follows: qHTS assay for small molecule activators of the nuclear factor-kappa B (NF-kB) signaling pathway (AID 651749; active = well fitted activation curve with a large enough effect in the signal ratio; the % refers to the signal ratio; note: % of control where 0% means no effect). Particulars: NF-kB-bla ME-180 cells, beta-lactamase FRET ratio, 16 h; stronger effect = higher value. Summed up:
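Human ME-180 cervical cells with an NF-kB-bla construct; compounds added via 23 nL pin transfer, DMSO as vehicle; incubation 16 hr. Reporter activity measured by FRET disruption.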

The target of assay [12] is Nuclear receptor ROR-gamma (Homo sapiens) (UniProt P51449). The experiment in a line: qHTS assay for small molecule antagonists of the retinoid-related orphan receptor gamma (ROR-gamma) signaling pathway (AID 651802; active = well fitted curve in the direction sought with a large enough effect; an effect the other way counts as inactive or inconclusive;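 note: CHO cells with doxycycline-induced ROR-gamma expression; % is set by controls: 0 for no effect and ±100 for the full control effect; nearly all actives have a fitted effect of over 60% in size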). Summed up:
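Steps: cells dispensed; compound or DMSO transferred by pin tool; doxycycline added to induce the ROR response element-driven luciferase; plates held 16hr at 37C; ONE-Glo added and luminescence measured.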

Assay [13] in a line: qHTS assay for small molecule agonists of the antioxidant response element (ARE) signaling pathway measured by Nrf2-dependant transcriptional activity (AID 720636; active = well fitted curve in the direction sought with a large enough effect in the repeat runs; an effect the other way counts as inactive or inconclusive;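 note: HepG2 cells with an ARE-driven luciferase reporter; % of control where 0% means no effect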). Summed up:
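In HepG2 cells engineered with an Nrf2-responsive luciferase gene, ARE induction was quantified as luminescence after 16 hr compound treatment at 37 C.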

The target of assay [14] is Estrogen receptor (Homo sapiens) (UniProt P03372). The experiment in a line: qHTS assay for small molecule antagonists of estrogen receptor alpha signaling (AID 588513; active = well fitted curve in the direction sought with a large enough effect in the signal ratio, with a control signal flat, not every such curve was filed as active; the % refers to the signal ratio; note: % is set by controls: 0 for no effect and ±100 for the full control effect). Summed up:
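ER-alpha-UAS-bla GripTite HEK 293 cells in medium with 2% charcoal/dextran-treated FBS were preincubated 4 h at 37 C, dosed with compound (1:2 titration), stimulated with 0.5nM 17-beta-estradiol for 18 h, then read by CCF4 beta-lactamase fluorescence.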

Assay [15] shares this target. In words: qHTS assay for small molecule agonists of estrogen receptor alpha signaling (AID 588514).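 Note: 0% = vehicle only and 100% = reference agonist; nearly all actives have a fitted effect of over 70% in size.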 A digest of the protocol: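 Efficacy is expressed against 20 nM 17-beta-estradiol (100%) and DMSO basal (0%); EC50 from Hill equation. Assay: beta-lactamase reporter in ER-alpha-UAS-bla HEK 293 cells, 18 h compound incubation, CCF4 detection.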
For assay [16], the target named is Peroxisome proliferator-activated receptor gamma (Homo sapiens) (UniProt P37231). In words: qHTS assay for small molecule antagonists of peroxisome proliferator-activated receptor gamma signaling (AID 588537; active = well fitted inhibition curve with a large enough effect in the signal ratio, with a control signal flat, not every such curve was filed as active; the % refers to the signal ratio;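 note: reporter cells co-stimulated with 50 nM rosiglitazone agonist during compound treatment; % of control where 0% means no effect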). A digest of the protocol: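 Compounds are tested as concentration series for inhibition of rosiglitazone-driven (50 nM) reporter expression in GeneBLAzer PPAR-gamma-UAS-bla HEK293 cells. After 16 h at 37 C, CCF4 substrate is added for 2 h at room temperature and blue/green fluorescence is measured.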

A short description of assay [17]: qHTS assay for small molecule disruptors of the mitochondrial membrane potential - 5 hr assay (AID 651755). Note: % is set by controls: 0 for no effect and ±100 for the full control effect; nearly all actives have a fitted effect of over 40% in size. Summed up: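 Seed HepG2 overnight, add compound, incubate 5 hr at 37C and 5% CO2, stain 30 min with Mito-MPS, then measure monomer (490/535 nm) and aggregate (540/590 nm) fluorescence.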
For assay [18], the target named is Glucocorticoid receptor (Homo sapiens) (UniProt P04150). In words: qHTS assay for small molecule antagonists of glucocorticoid receptor signaling (AID 588533; active = well fitted inhibition curve with a large enough effect in the signal ratio, with a control signal flat, not every such curve was filed as active; the % refers to the signal ratio;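 note: cells stimulated with 2 nM dexamethasone as agonist; % is set by controls: 0 for no effect and ±100 for the full control effect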). A digest of the protocol:
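Antagonist-mode qHTS: compound titrations added to GRE-bla HeLa cells, then dexamethasone 2 nM final; 18 h, 37 C. CCF4 FRET fluorescence normalized to dexamethasone and DMSO; IC50 from Hill fit.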

In assay [19] the target is Peroxisome proliferator-activated receptor delta (Homo sapiens) (UniProt Q03181). In words: qHTS assay for small molecule agonists of peroxisome proliferator-activated receptor delta signaling (AID 588534).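 Note: 0% = DMSO basal wells and 100% = positive control agonist at 10 µM.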 Summed up:
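Agonist-mode qHTS; reporter cells, 5 hrs 37 C pre-incubation; compound titration, 18 hrs 37 C; CCF4 dye, 2 hrs RT; fluorescence read. EC50/efficacy via Hill fit.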

Assay [20] is described as follows: qHTS assay for small molecule disruptors of the mitochondrial membrane potential - 1 hr assay (AID 651754). Note: % is set by controls: 0 for no effect and ±100 for the full control effect; nearly all actives have a fitted effect of over 35% in size. A digest of the protocol: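 Loss of mitochondrial potential shifts the cationic dye from red mitochondrial aggregates to green cytoplasmic monomers. Cells (HepG2) are treated with compound for 1 hr before a 30 min dye incubation at 37C.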

SMILES strings stand for the structures. Results filed as inconclusive are left out. Activity calls are given as the source filed them. Unless noted, calls come from the whole dose curve. Where only a bound is given, the exact number is not on record here.

Chain of Estrogen receptor (Homo sapiens) (P03372 whole entry, looked up): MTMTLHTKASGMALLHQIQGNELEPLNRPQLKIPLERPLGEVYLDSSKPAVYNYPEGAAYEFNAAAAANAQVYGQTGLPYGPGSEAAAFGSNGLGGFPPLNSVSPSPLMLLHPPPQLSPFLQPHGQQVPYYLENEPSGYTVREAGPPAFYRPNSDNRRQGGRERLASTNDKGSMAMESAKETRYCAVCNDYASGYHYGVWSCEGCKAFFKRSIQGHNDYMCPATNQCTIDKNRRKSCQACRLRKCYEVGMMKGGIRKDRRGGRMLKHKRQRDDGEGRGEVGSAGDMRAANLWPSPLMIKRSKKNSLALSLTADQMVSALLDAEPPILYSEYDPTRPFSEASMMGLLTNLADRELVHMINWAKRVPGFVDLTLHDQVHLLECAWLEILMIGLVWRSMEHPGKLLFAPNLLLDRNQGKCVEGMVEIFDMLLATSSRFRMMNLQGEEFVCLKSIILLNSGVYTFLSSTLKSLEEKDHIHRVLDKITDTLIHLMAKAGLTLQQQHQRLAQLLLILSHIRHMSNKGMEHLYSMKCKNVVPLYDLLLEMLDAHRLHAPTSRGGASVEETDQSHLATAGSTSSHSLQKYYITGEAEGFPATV
Chain of Nuclear receptor ROR-gamma (Homo sapiens) (P51449 whole entry, looked up): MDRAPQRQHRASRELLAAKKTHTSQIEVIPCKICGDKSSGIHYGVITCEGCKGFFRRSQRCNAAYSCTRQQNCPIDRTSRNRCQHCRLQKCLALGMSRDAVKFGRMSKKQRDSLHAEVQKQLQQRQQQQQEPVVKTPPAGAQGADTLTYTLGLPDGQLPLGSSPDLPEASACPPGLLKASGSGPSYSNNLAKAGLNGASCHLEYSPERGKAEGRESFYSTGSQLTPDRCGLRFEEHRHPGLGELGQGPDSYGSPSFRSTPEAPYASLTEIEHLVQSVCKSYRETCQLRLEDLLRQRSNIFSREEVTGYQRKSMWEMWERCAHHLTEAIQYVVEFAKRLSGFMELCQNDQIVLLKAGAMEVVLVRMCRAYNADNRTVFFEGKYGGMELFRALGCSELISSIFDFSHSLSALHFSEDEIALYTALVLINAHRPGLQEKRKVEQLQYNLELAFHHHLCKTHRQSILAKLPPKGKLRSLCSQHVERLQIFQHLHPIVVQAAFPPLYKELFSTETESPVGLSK
Chain of Thyroid hormone receptor beta (Homo sapiens) (P10828 whole entry, looked up): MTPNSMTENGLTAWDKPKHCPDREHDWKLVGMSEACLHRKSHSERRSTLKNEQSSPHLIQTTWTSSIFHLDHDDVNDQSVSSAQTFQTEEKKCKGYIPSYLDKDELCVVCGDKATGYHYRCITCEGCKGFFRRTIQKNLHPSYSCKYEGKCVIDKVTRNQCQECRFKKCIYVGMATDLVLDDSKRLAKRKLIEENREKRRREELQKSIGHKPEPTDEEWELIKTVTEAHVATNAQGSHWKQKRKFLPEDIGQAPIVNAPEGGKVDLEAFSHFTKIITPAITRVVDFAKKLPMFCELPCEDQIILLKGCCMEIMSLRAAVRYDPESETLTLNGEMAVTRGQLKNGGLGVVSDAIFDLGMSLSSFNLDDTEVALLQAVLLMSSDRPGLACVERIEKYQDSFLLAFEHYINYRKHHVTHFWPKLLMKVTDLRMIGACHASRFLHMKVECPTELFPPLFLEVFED
Chain of Glucocorticoid receptor (Homo sapiens) (P04150 whole entry, looked up): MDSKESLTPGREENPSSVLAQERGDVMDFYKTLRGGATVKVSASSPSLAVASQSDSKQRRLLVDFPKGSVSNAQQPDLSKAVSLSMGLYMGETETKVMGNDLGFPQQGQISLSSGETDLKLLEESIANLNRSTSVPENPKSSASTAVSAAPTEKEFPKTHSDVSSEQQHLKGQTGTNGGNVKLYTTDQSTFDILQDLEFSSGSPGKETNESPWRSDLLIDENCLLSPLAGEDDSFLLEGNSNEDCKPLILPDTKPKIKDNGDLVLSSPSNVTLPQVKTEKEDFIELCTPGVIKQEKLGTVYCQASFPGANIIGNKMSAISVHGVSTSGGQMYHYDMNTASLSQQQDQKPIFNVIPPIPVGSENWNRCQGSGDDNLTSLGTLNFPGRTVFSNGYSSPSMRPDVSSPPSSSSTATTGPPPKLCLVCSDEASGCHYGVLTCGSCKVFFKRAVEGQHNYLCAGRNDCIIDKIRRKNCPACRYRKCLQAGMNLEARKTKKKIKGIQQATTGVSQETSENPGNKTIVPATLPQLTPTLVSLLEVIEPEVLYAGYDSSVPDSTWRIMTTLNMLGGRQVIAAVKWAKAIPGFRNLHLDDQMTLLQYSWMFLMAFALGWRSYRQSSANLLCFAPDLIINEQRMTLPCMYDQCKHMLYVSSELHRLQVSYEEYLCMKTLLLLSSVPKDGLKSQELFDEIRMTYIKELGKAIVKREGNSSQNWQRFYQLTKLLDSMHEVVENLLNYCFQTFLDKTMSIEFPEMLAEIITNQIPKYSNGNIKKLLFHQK
Chain of Peroxisome proliferator-activated receptor delta (Homo sapiens) (Q03181 whole entry, looked up): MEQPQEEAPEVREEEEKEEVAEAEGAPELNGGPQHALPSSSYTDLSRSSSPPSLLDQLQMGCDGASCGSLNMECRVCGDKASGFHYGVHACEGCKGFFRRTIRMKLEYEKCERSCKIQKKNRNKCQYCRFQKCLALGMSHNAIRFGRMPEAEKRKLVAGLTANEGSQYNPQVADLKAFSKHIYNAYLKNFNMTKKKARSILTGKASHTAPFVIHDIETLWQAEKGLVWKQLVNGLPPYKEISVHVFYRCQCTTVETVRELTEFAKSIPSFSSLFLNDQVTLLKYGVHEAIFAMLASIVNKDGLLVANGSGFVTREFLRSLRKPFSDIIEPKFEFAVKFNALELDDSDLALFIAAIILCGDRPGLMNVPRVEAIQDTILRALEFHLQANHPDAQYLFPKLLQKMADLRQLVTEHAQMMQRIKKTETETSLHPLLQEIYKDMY
Chain of Vitamin D3 receptor (Homo sapiens) (P11473 whole entry, looked up): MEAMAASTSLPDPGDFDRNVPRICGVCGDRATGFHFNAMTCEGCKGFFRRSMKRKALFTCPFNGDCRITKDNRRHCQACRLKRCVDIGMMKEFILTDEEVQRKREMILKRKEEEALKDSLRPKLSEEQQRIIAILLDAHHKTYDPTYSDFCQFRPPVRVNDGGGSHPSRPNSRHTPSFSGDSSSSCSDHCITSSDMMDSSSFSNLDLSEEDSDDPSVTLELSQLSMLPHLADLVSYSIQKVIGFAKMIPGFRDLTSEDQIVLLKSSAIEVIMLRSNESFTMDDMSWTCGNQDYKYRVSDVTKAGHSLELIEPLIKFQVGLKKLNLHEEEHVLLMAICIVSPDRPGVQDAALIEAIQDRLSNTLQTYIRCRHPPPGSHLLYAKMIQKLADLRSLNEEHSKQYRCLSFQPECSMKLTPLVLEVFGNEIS
Chain of Peroxisome proliferator-activated receptor gamma (Homo sapiens) (P37231 whole entry, looked up): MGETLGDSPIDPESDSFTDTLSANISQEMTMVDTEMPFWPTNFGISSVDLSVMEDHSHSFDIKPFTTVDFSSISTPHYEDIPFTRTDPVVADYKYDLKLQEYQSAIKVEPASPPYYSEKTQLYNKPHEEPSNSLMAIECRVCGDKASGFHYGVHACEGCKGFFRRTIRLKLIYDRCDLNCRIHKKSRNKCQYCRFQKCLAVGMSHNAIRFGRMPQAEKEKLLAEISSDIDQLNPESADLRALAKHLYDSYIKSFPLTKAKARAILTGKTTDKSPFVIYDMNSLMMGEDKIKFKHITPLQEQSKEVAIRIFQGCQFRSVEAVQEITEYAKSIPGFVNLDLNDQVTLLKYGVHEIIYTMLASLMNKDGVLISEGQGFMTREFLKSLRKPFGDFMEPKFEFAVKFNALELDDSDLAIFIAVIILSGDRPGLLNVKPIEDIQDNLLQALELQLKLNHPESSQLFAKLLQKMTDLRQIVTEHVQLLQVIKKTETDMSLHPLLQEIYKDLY

On to `CC(C)[N+](=O)[O-]`, for which the Potency in assay [1] was > 92 µM (inactive). Also, the Potency entry in assay [2], in assay [3], in assay [10], in assay [12] and in [13] was “inactive” throughout. The result in [4], in assay [7] and in assay [8] was inactive. Also, the activation in [5] is -6.88% (inactive); in assay [11], -0.258% (inactive). Also, the max response in assay [6] worked out at 7.55%. The activity change % (negative = inhibition) in assay [9] is 5.36% (inactive).
As to `O=[N+]([O-])c1ccccc1-c1ccccc1`, the Potency in assay [1] is > 92 µM (inactive). Further, the Potency result in [2], in [3], in assay [14], in [15], in assay [10] and in [12] was “inactive” throughout. Moreover, the Potency entry in assay [13] is “inactive”. Further, the call in assay [4] was inactive. For the same compound, the activity change % (negative = inhibition) in assay [9] is -0.648% (inactive).
Consider `FC(Cl)(Cl)Cl`, for which the Potency in assay [1] is > 92 µM (inactive). The Potency result in [2], in [3], in [16], in [10], in assay [17] and in assay [12] was “inactive” each time. The Potency result in [13] was “inactive”. For the same compound, the activation in [5] is 0.534% (inactive). Also, the outcome in assay [8] was inactive. Besides, the activity change % (negative = inhibition) in assay [9] is -7.45% (inactive).
Take `CCC#N`: in assay [1], the Potency was > 92 µM (inactive). Further, the Potency result in assay [2], in assay [3], in [10], in [12] and in assay [13] was “inactive” each time. Also, the compound was called inactive in [4], in assay [18], in assay [19], in assay [7] and in assay [8]. For the same compound, the activation was -7.32% (inactive) in [5] and -1.07% (inactive) in assay [11]. Besides, the max response in assay [6] is -1.4%.
On to `CC(C)CON=O`, for which, in assay [1], the Potency was > 92 µM (inactive). Moreover, the Potency entry in assay [2], in assay [3], in [14], in [15], in assay [20] and in [17] was “inactive” each time. Further, the Potency entry in assay [13] is “inactive”. Moreover, the compound was classed as inactive in assay [4], in assay [18], in assay [19], in [7] and in assay [8]. Moreover, the activation in assay [5] was 2.25% (inactive). Moreover, the max response in assay [6] was -5.59%.
In the case of `Nn1cnnc1`, the Potency in assay [1] was > 92 µM (inactive). Besides, the Potency result in [2], in [3], in [14], in assay [15], in assay [16] and in assay [20] was “inactive” each time. The Potency result in assay [17] and in [13] was “inactive” throughout. Moreover, the compound was classed as inactive in assay [4], in assay [18], in assay [19], in assay [7] and in [8]. In addition, the values for the activation in assay [5] and in assay [11] were -5.65% (inactive) and -1.28% (inactive), respectively. The max response in [6] was -17.8%. In addition, the activity change % (negative = inhibition) in assay [9] is 12.8% (inactive).
